Here are results for 40 compounds from PubChem BioAssay (Tox21).

Records with an inconclusive call do not appear. Entries that show only a call come without a potency. Unmarked numbers belong to inactive results. Active and inactive are the calls of the source. Calls follow the shape of the dose curve; as a rule, active = well fitted activation curve with a large enough effect in the signal ratio in the repeat runs (not every such curve was filed as active); inconclusive = weak or mixed curves, or effect the other way; inactive = flat fitted curve, though single readings scatter; the % refers to the signal ratio.
Potency is read from the fitted curve at half-maximal effect.

Chain of Estrogen receptor beta (Homo sapiens) (Q92731 whole entry, looked up): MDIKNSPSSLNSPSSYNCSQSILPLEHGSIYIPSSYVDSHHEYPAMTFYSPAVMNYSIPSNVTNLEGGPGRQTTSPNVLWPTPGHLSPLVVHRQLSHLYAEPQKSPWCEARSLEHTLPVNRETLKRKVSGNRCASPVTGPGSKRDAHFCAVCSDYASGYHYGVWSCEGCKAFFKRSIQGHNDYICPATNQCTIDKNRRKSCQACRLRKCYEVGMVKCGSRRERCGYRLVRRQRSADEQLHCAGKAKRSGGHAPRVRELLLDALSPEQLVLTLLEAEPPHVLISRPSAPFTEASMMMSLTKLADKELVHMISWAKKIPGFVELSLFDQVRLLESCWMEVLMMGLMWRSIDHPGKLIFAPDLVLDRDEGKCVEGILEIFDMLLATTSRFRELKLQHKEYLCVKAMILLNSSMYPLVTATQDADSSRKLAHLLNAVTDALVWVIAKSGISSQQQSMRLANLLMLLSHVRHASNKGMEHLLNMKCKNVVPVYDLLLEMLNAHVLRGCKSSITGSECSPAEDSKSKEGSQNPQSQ

The assay concerns the target Estrogen receptor beta (Homo sapiens) (UniProt Q92731). Kind of assay: qHTS assay to identify small molecule agonists of the estrogen receptor beta (ER-beta) signaling pathway (AID 1259377). Particulars: ER-beta-UAS-bla HEK293T, beta-lactamase FRET ratio, 16 h; series mostly up to 92.4 µM. An excerpt: U.S. Tox21 Program National Center for Advancing Translational Sciences [NCATS] NIH Chemical Genomics Center [NCGC] U.S. Environmental Protection Agency [EPA] National Institutes of Environmental Health Sciences [NIEHS] National Toxicology Program [NTP] U.S. Food and Drug Administration [FDA] Tox21 Assay Overview: Estrogen receptor (ER), a nuclear hormone receptor, plays an important role in development, metabolic homeostasis and reproduction. Two subtypes of ER, ER-alpha and ER-beta, have similar expression patterns with some uniqueness in both types. Endocrine disrupting chemicals (EDCs) and their interactions with steroid hormone receptors like ER causes disruption of normal endocrine function. To identify the compounds that activate ER signaling, an ER beta-UAS-bla GripTite cell line (Life technologies, Madison, WI, USA) containing a beta-lactamase reporter gene under the control of an Upstream Activator Sequence (UAS) was used to screen Tox21 10K compound library.
Tox21 Assay Protocol Summary: ER-beta-UAS-bla HEK293T cells were dispensed at 2,000 cells/5 uL of assay medium containing 2% charcoal stripped FBS per well into black wall/clear-bottom 1536-well plates using a Multidrop Combi (ThermoFisher Scientific, Waltham, MA) dispenser. After the assay plates were incubated at a 37C and 5% CO2 for 6 hr, 23 nL of compounds dissolved in DMSO, positive controls or DMSO only was transferred to the assay plate by a Pintool station (Kalypsys, San Diego, CA). The plates were incubated at 37C and 5% CO2 for 16 hr. Then 1 uL of LiveBLAzerTM B/G FRET substrate was added using a BioRAPTR FRD (Flying Reagent Dispenser, Aurora Discovery, San Diego, CA). After the plates were incubated at room temperature for 2 hours, fluorescence intensity was measured by an Envision plate reader (PerkinElmer, Shelton, CT).
Background: qHTS replaces the single test concentration by a dilution series.
With `CN1C[C@H]2c3ccccc3Oc3ccc(Cl)cc3[C@@H]2C1`, the Potency entry is “inactive”.

In the case of `C#C[C@]1(O)CC[C@H]2[C@@H]3CCc4cc(OC5CCCC5)ccc4[C@H]3CC[C@@]21C`, the Potency is 6.68 µM (active).

On to `C/C=C/C=C/CO`, for which the Potency result was “inactive”.

Consider `Cn1c(=O)cc(Oc2ccc(F)cc2F)c2cnc(NCC(C)(C)O)nc21`, for which the Potency entry was “inactive”.

With `CCOC(=O)Cc1cccc2ccccc12`, the Potency entry is “inactive”.

As to `Cc1ncc(CO)c(C=O)c1O`, the Potency result was “inactive”.

With `CCCCCCCCCCCCN1CCCCCC1=O`, the Potency entry is “inactive”.

Turning to `Cc1ccc(C(=O)Oc2ccc(C(O)CNC(C)(C)C)cc2OC(=O)c2ccc(C)cc2)cc1` (stereo not given), the Potency result was “inactive”.

In the case of `C1CCCNCCC1`, the Potency result was “inactive”.

With `CO[C@@H]1[C@H](OC(=O)/C=C/C=C/C=C/C=C/C(=O)O)CC[C@]2(CO2)[C@H]1[C@@]1(C)O[C@@H]1CC=C(C)C`, the Potency entry is “inactive”.

Take `CCCCCCCCCCCCCCCCOS(=O)(=O)O`: the Potency entry is “inactive”.

As for `CC(CC=O)c1ccccc1` (stereo not given), the Potency result was “inactive”.

As to `CCOCC(O)COc1ccc(NC(=O)CC[S+](C)C)cc1` (stereo not given), the Potency entry was “inactive”.

For `CC(CSC(=O)c1ccccc1)C(=O)N1C[C@@H](Sc2ccccc2)C[C@H]1C(=O)O` (stereo not given in full), the activation was -2.37% [at 19 µM].

As for `C[N+](C)(C)CCOC(=O)CCC(=O)OCC[N+](C)(C)C`, the Potency result is “inactive”.

Consider `COc1cc2nc(N(C)CCCNC(=O)C3CCCO3)nc(N)c2cc1OC` (stereo not given), for which the Potency entry is “inactive”.

Regarding `CCCCCCCCCCCCCCOS(=O)(=O)O`, the Potency result was “inactive”.

As to `CC1(c2ccccc2)OC(C(=O)O)=CC1=O` (stereo not given), the Potency result is “inactive”.

Take `Cc1ccccc1S(=O)(=O)O`: the Potency entry was “inactive”.

Consider `Cc1oc(-c2ccccc2)nc1CCOc1cccc2c1ccn2CCC(=O)O`, for which the Potency result is “inactive”.

Turning to `CCN(CC)c1ccc2c(-c3ccccc3C(=O)O)c3ccc(=[N+](CC)CC)cc-3oc2c1`, the Potency result is “inactive”.

As to `CCCCC(=O)OCC(=O)[C@H]1[C@H](C)C[C@H]2[C@@H]3C[C@H](F)C4=CC(=O)C=C[C@]4(C)[C@@]3(F)[C@@H](O)C[C@@]21C`, the Potency result is “inactive”.

Consider `CCCOC(C(=O)OC1CCN(C)CC1)(c1ccccc1)c1ccccc1`, for which the Potency result was “inactive”.

`CCCCCCCCCCCCCCCCCCOS(=O)(=O)O`: the Potency result was “inactive”.

`CCCCCCCCO[C@@H]1O[C@H](CO)[C@@H](O)[C@H](O)[C@H]1O`: the Potency result was “inactive”.

Regarding `CCC(Cl)CCC(Cl)C(Cl)CC(Cl)C(Cl)C(Cl)CCl` (stereo not given), the Potency entry is “inactive”.

For the compound `Clc1ccc2c(c1)CCc1cccnc1C2=C1CCNCC1`, the Potency entry was “inactive”.

`O[C@@H](COc1cccc2ncccc12)CN1CCN(C2c3ccccc3[C@@H]3[C@H](c4ccccc42)C3(F)F)CC1` (stereo not given in full): the Potency entry is “inactive”.

Take `CCC(C)c1cc(C(C)(C)C)c(O)c(C(C)(C)C)c1` (stereo not given): the Potency entry is “inactive”.

Consider `c1cc(CCCc2ccncc2)ccn1`, for which the Potency entry is “inactive”.

For `CC(=O)c1cccc([N+](=O)[O-])c1`, the Potency result was “inactive”.

In the case of `CCC(C)(C)CC`, the Potency entry is “inactive”.

In the case of `O=C1[C@H]2CCCC[C@H]2C(=O)N1CCCCN1CCN(c2nsc3ccccc23)CC1`, the Potency result is “inactive”.

Take `OCc1cc(C(O)CNCCCCCCOCCCCc2ccccc2)ccc1O` (stereo not given): the Potency entry was “inactive”.

Turning to `O=S(=O)(Oc1ccc(Cl)cc1)c1ccccc1`, the Potency result was “inactive”.

In the case of `CCCCO`, the Potency entry was “inactive”.

Turning to `O=C(Cl)c1cc(C(=O)Cl)cc(C(=O)Cl)c1`, the Potency result is “inactive”.

Regarding `CCOC(=O)COC(=O)c1cc(Oc2ccc(C(F)(F)F)cc2Cl)ccc1[N+](=O)[O-]`, the Potency result is “inactive”.

For `O=C(NCC1CN(c2ccc(N3CCOCC3=O)cc2)C(=O)O1)c1ccc(Cl)s1` (stereo not given), the Potency result is “inactive”.

On to `CC1OC(=O)C(C)OC1=O` (stereo not given), for which the Potency result is “inactive”.
